# Measurements: PubChem BioAssay (NCI)
# Compounds without any hit were thinned out: in the full panel of roughly 79,000, 15% have a hit. Values without a mark were called inactive. Calls of active or inactive are those of the source. Cut-off read from the data, not from the text of the source: active = growth inhibition above about 70%; inactive = the rest.
# What was measured:
# [1] = NCI Yeast Anticancer Drug Screen. Data for the rad52 strain (AID 147);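 note: 0% = growth of vehicle-treated control cultures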; settings: S. cerevisiae rad52 mutant growth inhibition, hits give high values
# How it was run: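 DNA repair-defective yeast; compound exposure; growth scored against vehicle controls.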
# [2] = NCI Yeast Anticancer Drug Screen. Data for the wt1 strain (AID 149);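 note: 0% = growth of vehicle-treated wt1 cultures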; settings: S. cerevisiae wt1 strain (SPY 50644) growth inhibition, hits give high values
# How it was run: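 Each compound is tested on wt1 yeast and the loss of growth versus vehicle gives the inhibition value.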
# [3] = NCI Yeast Anticancer Drug Screen. Data for the rad50EPP+ strain (AID 151);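 note: 0% = growth of vehicle-treated control cultures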; settings: S. cerevisiae rad50 mutant strain, hits give high values
# How it was run: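 rad50EPP+ yeast treated with test compounds. Readout: growth vs vehicle control.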
# [4] = NCI Yeast Anticancer Drug Screen. Data for the mgt1 strain (AID 153); settings: S. cerevisiae mgt1 mutant growth inhibition, hits give high values
# How it was run: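 Growth inhibition relative to vehicle controls was scored for the mgt1 yeast strain after compound exposure.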
# [5] = NCI Yeast Anticancer Drug Screen. Data for the rad50 strain (AID 155);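 note: 0% = growth of vehicle-only cultures of the same strain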; settings: S. cerevisiae rad50 strain growth inhibition, hits give high values
# How it was run: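 Vehicle-treated cultures provide the reference for the growth inhibition reported for compound-exposed, repair-deficient yeast.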
# [6] = NCI Yeast Anticancer Drug Screen. Data for the mec2-1 strain (AID 157); settings: S. cerevisiae mec2-1 strain, hits give high values
# How it was run: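 Growth inhibition is read against vehicle-treated controls after compound exposure of the mec2-1 yeast strain, which is defective in DNA damage repair or cell cycle control.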
# [7] = NCI Yeast Anticancer Drug Screen. Data for the rad14 strain (AID 159);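 note: 0% = growth of vehicle-treated control cultures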; settings: S. cerevisiae rad14 strain growth inhibition, hits give high values
# How it was run: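 Inhibition of growth is reported for a repair-deficient yeast mutant following compound treatment, calculated relative to cultures that received vehicle.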
# [8] = NCI Yeast Anticancer Drug Screen. Data for the sgs1 mgt1 strain (AID 161);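 note: 0% = growth of cultures given vehicle only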; settings: S. cerevisiae sgs1 mgt1 strain, hits give high values
# How it was run: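 Yeast cells carrying a defined DNA-repair defect were exposed to test compounds. Growth inhibition was measured relative to vehicle-treated controls.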
# [9] = NCI Yeast Anticancer Drug Screen. Data for the CLN2oe strain (AID 163);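 note: 0% = growth of vehicle-only control cultures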; settings: S. cerevisiae CLN2oe strain, hits give high values
# How it was run: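 Compound-treated yeast; growth vs vehicle ctrl = % inhibition. Genetically altered strain (cell-cycle control).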
# [10] = NCI Yeast Anticancer Drug Screen. Data for the cln2 rad14 strain (AID 165);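 note: 0% = growth equal to vehicle treated cultures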; settings: S. cerevisiae cln2 rad14 strain, hits give high values
# How it was run: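 Growth inhibition, relative to vehicle-treated controls, is the read-out. The test organism is a yeast strain with defined genetic alterations, cln2 rad14.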
# [11] = NCI Yeast Anticancer Drug Screen. Data for the bub3 strain (AID 167); settings: S. cerevisiae bub3 mutant strain, hits give high values
# How it was run: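 Mutant yeast screening strain plus compound; vehicle-treated cultures serve as the 0% inhibition reference.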
# [12] = NCI Yeast Anticancer Drug Screen. Data for the wt2 strain (AID 169); settings: S. cerevisiae wt2 strain growth inhibition, hits give high values
# How it was run: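 Compound exposure of yeast; growth compared with vehicle controls; inhibition reported.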
# [13] = NCI Yeast Anticancer Drug Screen. Data for the mlh1 strain (AID 171);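 note: 0% = growth of vehicle-treated control cultures of the same strain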; settings: S. cerevisiae mlh1 strain growth inhibition, hits give high values
# How it was run: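 Compounds are applied to a genetically altered yeast strain, and its growth is compared with that of vehicle-treated cultures to give percent inhibition.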
# [14] = NCI Yeast Anticancer Drug Screen. Data for the sgs1 strain (AID 173);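 note: 0% = growth of vehicle-only control cultures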; settings: S. cerevisiae sgs1 mutant, hits give high values
# How it was run: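 Compounds applied to genetically altered yeast; growth compared with vehicle-treated cultures to give % inhibition.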
# [15] = NCI Yeast Anticancer Drug Screen. Data for the mlh1 rad18 strain (AID 175); settings: S. cerevisiae mlh1 rad18 strain growth inhibition, hits give high values
# How it was run: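 Cells of a genetically altered yeast strain, deficient in DNA damage repair, were treated with compound. Their growth was then compared with that of vehicle-treated cultures to give inhibition.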
# [16] = NCI Yeast Anticancer Drug Screen. Data for the rad18 strain (AID 177); settings: S. cerevisiae rad18 mutant growth inhibition, hits give high values
# How it was run: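 Compounds are applied to a repair-deficient yeast strain, and growth is compared with that of vehicle-treated cultures to give percent inhibition.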
# [17] = at 5.0 µM (retest, dose inferred, filed as 0.5)
# [18] = at 50.0 µM (retest, dose inferred, filed as 5.0)
structure (smiles),measurement,setting,value
COc1ccc2cc3c4cc5c(cc4cc[n+]3cc2c1OC)OCO5,growth inhibition,[1]; at 1.2 µM,22%
same,growth inhibition,[1]; at 3.7 µM,48%
same,growth inhibition,[1]; at 11.0 µM,75% (active)
same,growth inhibition,[1]; at 33.0 µM,94% (active)
same,growth inhibition,[1]; at 100.0 µM,97% (active)
same,growth inhibition,[2]; at 1.2 µM,8%
same,growth inhibition,[2]; at 3.7 µM,29%
same,growth inhibition,[2]; at 11.0 µM,50%
same,growth inhibition,[2]; at 33.0 µM,84% (active)
same,growth inhibition,[2]; at 100.0 µM,95% (active)
same,growth inhibition,[3]; at 1.2 µM,0%
same,growth inhibition,[3]; at 3.7 µM,20%
same,growth inhibition,[3]; at 11.0 µM,60%
same,growth inhibition,[3]; at 33.0 µM,77% (active)
same,growth inhibition,[3]; at 100.0 µM,88% (active)
same,growth inhibition,[4]; at 1.2 µM,15%
same,growth inhibition,[4]; at 3.7 µM,39%
same,growth inhibition,[4]; at 11.0 µM,62%
same,growth inhibition,[4]; at 33.0 µM,89% (active)
same,growth inhibition,[4]; at 100.0 µM,97% (active)
same,growth inhibition,[5]; at 1.2 µM,33%
same,growth inhibition,[5]; at 3.7 µM,70% (active)
same,growth inhibition,[5]; [17],76% (active)
same,growth inhibition,[5]; at 11.0 µM,88% (active)
same,growth inhibition,[5]; at 33.0 µM,94% (active)
same,growth inhibition,[5]; [18],96% (active)
same,growth inhibition,[5]; at 50.0 µM,97.1% (active)
same,growth inhibition,[5]; at 100.0 µM,97% (active)
same,growth inhibition,[6]; at 1.2 µM,9%
same,growth inhibition,[6]; at 3.7 µM,32%
same,growth inhibition,[6]; [17],57%
same,growth inhibition,[6]; at 11.0 µM,55%
same,growth inhibition,[6]; at 33.0 µM,89% (active)
same,growth inhibition,[6]; [18],97% (active)
same,growth inhibition,[6]; at 50.0 µM,92.2% (active)
same,growth inhibition,[6]; at 100.0 µM,97% (active)
same,growth inhibition,[7]; at 1.2 µM,18%
same,growth inhibition,[7]; at 3.7 µM,46%
same,growth inhibition,[7]; at 11.0 µM,78% (active)
same,growth inhibition,[7]; at 33.0 µM,96% (active)
same,growth inhibition,[7]; at 100.0 µM,98% (active)
same,growth inhibition,[8]; [17],68%
same,growth inhibition,[8]; [18],97% (active)
same,growth inhibition,[8]; at 50.0 µM,93.3% (active)
same,growth inhibition,[9]; at 1.2 µM,13%
same,growth inhibition,[9]; at 3.7 µM,29%
same,growth inhibition,[9]; at 11.0 µM,49%
same,growth inhibition,[9]; at 33.0 µM,79% (active)
same,growth inhibition,[9]; at 100.0 µM,97% (active)
same,growth inhibition,[10]; [17],55%
same,growth inhibition,[10]; [18],94% (active)
same,growth inhibition,[10]; at 50.0 µM,89.2% (active)
same,growth inhibition,[11]; at 1.2 µM,6%
same,growth inhibition,[11]; at 3.7 µM,19%
same,growth inhibition,[11]; [17],43%
same,growth inhibition,[11]; at 11.0 µM,46%
same,growth inhibition,[11]; at 33.0 µM,88% (active)
same,growth inhibition,[11]; [18],96% (active)
same,growth inhibition,[11]; at 50.0 µM,97.6% (active)
same,growth inhibition,[11]; at 100.0 µM,98% (active)
same,growth inhibition,[12]; at 1.2 µM,38%
same,growth inhibition,[12]; at 3.7 µM,32%
same,growth inhibition,[12]; at 11.0 µM,62%
same,growth inhibition,[12]; at 33.0 µM,87% (active)
same,growth inhibition,[12]; at 100.0 µM,97% (active)
same,growth inhibition,[13]; at 1.2 µM,12%
same,growth inhibition,[13]; at 3.7 µM,31%
same,growth inhibition,[13]; at 11.0 µM,53%
same,growth inhibition,[13]; at 33.0 µM,87% (active)
same,growth inhibition,[13]; at 100.0 µM,97% (active)
same,growth inhibition,[14]; at 1.2 µM,24%
same,growth inhibition,[14]; at 3.7 µM,28%
same,growth inhibition,[14]; at 11.0 µM,83% (active)
same,growth inhibition,[14]; at 33.0 µM,96% (active)
same,growth inhibition,[14]; at 100.0 µM,98% (active)
same,growth inhibition,[15]; [17],63%
same,growth inhibition,[15]; [18],97% (active)
same,growth inhibition,[15]; at 50.0 µM,97% (active)
same,growth inhibition,[16]; at 1.2 µM,8%
same,growth inhibition,[16]; at 3.7 µM,28%
same,growth inhibition,[16]; at 11.0 µM,53%
same,growth inhibition,[16]; at 33.0 µM,89% (active)
same,growth inhibition,[16]; at 100.0 µM,97% (active)
